The values that follow come from PubChem BioAssay AID2157 (National Center for Advancing Translational Sciences (NCATS), 2009).

Inconclusive results are not listed. Values without a mark were called inactive. Calls of active or inactive are those of the source. Calls come from the whole dose curve; as a rule, active = well fitted inhibition curve with a large enough effect; inconclusive = small, poorly fitted or top-dose-only effect; inactive = no such curve, though single readings can be large or run the other way.

Sequence of Polyunsaturated fatty acid lipoxygenase ALOX15 (Homo sapiens) (P16050 whole entry, looked up): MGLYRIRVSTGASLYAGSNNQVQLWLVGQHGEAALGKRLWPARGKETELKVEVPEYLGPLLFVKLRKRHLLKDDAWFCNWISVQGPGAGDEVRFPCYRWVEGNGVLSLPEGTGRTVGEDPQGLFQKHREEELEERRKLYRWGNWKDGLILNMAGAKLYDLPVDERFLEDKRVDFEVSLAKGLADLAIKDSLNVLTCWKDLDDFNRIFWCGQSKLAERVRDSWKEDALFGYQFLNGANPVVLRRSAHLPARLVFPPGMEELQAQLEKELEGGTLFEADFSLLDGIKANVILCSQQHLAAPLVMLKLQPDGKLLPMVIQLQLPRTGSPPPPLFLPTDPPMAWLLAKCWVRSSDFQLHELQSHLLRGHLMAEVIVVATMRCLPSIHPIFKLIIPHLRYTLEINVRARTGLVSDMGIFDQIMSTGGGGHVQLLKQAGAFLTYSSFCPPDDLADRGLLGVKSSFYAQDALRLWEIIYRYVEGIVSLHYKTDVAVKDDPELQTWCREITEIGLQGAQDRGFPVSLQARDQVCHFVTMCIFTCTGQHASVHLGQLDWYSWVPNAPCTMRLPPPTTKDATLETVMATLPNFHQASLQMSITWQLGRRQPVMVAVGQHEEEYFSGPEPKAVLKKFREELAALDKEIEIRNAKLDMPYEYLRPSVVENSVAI

This assay has as its target Polyunsaturated fatty acid lipoxygenase ALOX15 (Homo sapiens) (UniProt P16050). The assay can be described thus: Confirmation qHTS Assay for Inhibitors of 15-hLO (15-human lipoxygenase). The following applies: purified enzyme, xylenol orange hydroperoxide absorbance; max response: active compounds read low. From the text:
Assay Provider: Holman, T.R., University of California, Santa Cruz Screening Center PI: Austin, Christopher P. Screening Center: NIH Chemical Genomics Center Human lipoxygenase 15hLO-1 is a member of the closely related lipoxygenase family of enzymes which catalyze the site-specific oxidation of arachidonic acid to various hormone precursor molecules and as such is a candidate for drug development in a variety of disease areas, such as cancer and inflammation. Inhibition of 15hLO-1 activity was screened by utilizing arachidonic acid as a substrate. The extent of hydroperoxide product formation was measured by a secondary chromogenic reaction in which xylenol orange (XO, Sigma-Aldrich, cat. number 39,818-7) reacts with the ferric ions produced from the reaction between the hydroperoxide and ferrous ions. The Fe(III)-XO complex is characterized with red-shifted absorbance at 560 nm. A purified preparation of human 15hLO-1 was supplied by Professor Ted Holman, University of California, Santa Cruz. This assay includes some confirmation and follow-up compounds for related primary screening assay AID 887.
Assay Protocol: Buffer: 25 mM Hepes pH 7.5, 0.01% Triton X-100. Reagents/Controls: Buffer in columns 3 and 4 as negative control (no enzyme). Substrate solution: 50 uM arachidonic acid (Sigma-Aldrich, St. Louis, MO) final concentration dispensed throughout the plate. Enzyme: 40 nM 15hLO-1 final concentration in columns 1, 2, 5-48. Column 1 is neutral (100% activity). Column 2 contained pin-transferred titration of NDGA (nordihidroguaiaretic acid, Sigma-Aldrich, N 5023, top concentration 10 mM in DMSO, then 1:2 dilution in duplicate). (Dilution factor: 23 nL into 4 uL.) Chromogenic detection reagent (divalent iron/xylenol orange, Fe-XO): 200 uM xylenol orange plus 300 uM ferrous ammonium sulfate prepared freshly in 50 mM sulfuric acid. Assay Steps: Three uL of enzyme were dispensed to 1536-well Greiner black clear bottom plates. Compounds and controls (23 nL) were transferred via Kalypsys PinTool. The plates were incubated for 15 min at room temperature, and then 1 uL of substrate solution was added to start the reaction. After room temperature incubation for 6 minutes, 4 uL of Fe-XO solution was added to each well followed by a short spin (1000 rpm, 15 sec) and the plates were then incubated for 30 min. The absorbance at 405 and 573 nm were measured using ViewLux (Perkin-Elmer) High-throughput CCD imager and absorbance protocol settings. The 573-to-405 absorbance ratio was used to compute reaction progress.
For orientation: qHTS replaces the single test concentration by a dilution series.
Regarding `Cc1cccc(CNc2ncnc3ccc(-c4ccc5c(c4)OCO5)cc23)c1`, the max response is -24.2%. Turning to `O=C1C2C3CCCC3=C3CCCC3C2C(=O)N1c1cccc(Cl)c1` (configuration not stated), the Potency was 14.1 µM (active).

In the case of `NC(=O)c1cccc2c3c([nH]c12)CCCC3`, the Potency is 10 µM (active). Take `O=C(c1ccncc1)N1CCC2(CCCN(Cc3nccs3)C2)CC1`: the max response is -6.92%. The same measure, in the same setting: the figure for `Clc1ccc(NNc2ccnc3cc(Cl)ccc23)cc1` is -9.48%. Take `Cc1cc(/C=N/NC(=O)Cn2c3ccccc3c(=O)c3ccccc32)c(C)n1-c1ccccc1`: the Potency was 11.2 µM (active). Same read-out and setting: then `CCOC(=O)c1c(NC(=O)CN2CCOCC2)sc2c1CCCC2`, with 31.6 µM (active). As to `COCCSc1ccccc1C(=O)NCc1ccco1`, the max response was -26.5%. Still for that read-out and setting: the figure for `O=C(Cc1cc(=O)[nH][nH]1)N/N=C/C=C/c1ccccc1` is -11.2%; for `O=C(Nc1nnc(-c2ccco2)s1)C1CCCCC1` it is -11.3%; for `CC(=O)NCCNc1ncncc1-c1ccc(N(C)C)cc1` it is -61.2%.

For the compound `O=C(C1=C(O)C(=O)N(Cc2ccco2)C1c1cccnc1)c1cc2ccccc2o1` (configuration not stated), the max response was -10.1%. Still for that read-out and setting: the figure for `COC(=O)c1ccc2c(c1)C(=O)N(C1CCCCC1)C2=O` is -13.1%. On to `Cc1ccc(OCC(=O)Nc2ccc(N3CCCC3)cc2)cc1C`, for which the Potency is 15.8 µM (active).

Consider `CCC(=O)N(Cc1cc(=O)[nH]c2ccccc12)C1CCCCC1`, for which the max response was -6.49%. The same measure, in the same setting: then `CN(C)CCC(=O)c1ccc(Cl)cc1`, with -16.6%. As for `CN1CCN(C(c2cccnc2)c2ccc3cccnc3c2O)CC1` (configuration not stated), the max response was -27.2%. On to `COc1cccc(-c2nc(NC3CCNCC3)c3ccccc3n2)c1`, for which the max response is -13.6%. As for `COc1cccc(-c2nccc(NCc3ccccc3OC)n2)c1`, the Potency was 11.2 µM (active). Turning to `O=C(Nc1nnc(-c2ccccc2)o1)c1ccc(Cl)cc1`, the max response was -12.7%.

Regarding `O=C(Nc1nc2n(n1)C(c1ccccc1)CC(c1ccc(Cl)cc1)N2)c1ccco1` (configuration not stated), the max response is -20.1%.

As for `COc1ccc(OC)c(NC(=O)NC2(C(F)(F)F)Oc3ccccc3O2)c1`, the max response is -7.82%. The same measure, in the same setting: the figure for `CCOc1ccc(NS(=O)(=O)c2ccc3[nH]cc(C(=O)N(CC)CC)c(=O)c3c2)cc1` is -12.4%. Same read-out and setting: then `O=C(Nc1cccc(F)c1)N1CCCC2(CCN(C(=O)c3ccco3)CC2)C1`, with -7.24%; and `Cc1cc(Nc2nnnn2-c2ccccc2)n(-c2ccc(Cl)cc2)n1`, with -13%. On to `CCCCn1c(Cc2ccccc2)n[nH]c1=S`, for which the max response was -14.5%.

On to `Clc1ccc(-c2nnc(C3CCCCC3)o2)cc1`, for which the max response is -10.3%. As to `COC(=O)c1ccc(C(=S)N2CCOCC2)cc1`, the Potency was 15.8 µM (active). On the same count and under the same terms, then `Oc1ccc2ccccc2c1CNc1cnc2ccccc2c1`, with 14.1 µM (active). As for `Cc1c(N/C=C/C(=O)c2cccs2)c(=O)n(-c2ccccc2)n1C`, the max response is -25.2%.

Turning to `Cc1noc(C)c1-c1nc(N(C)Cc2ccco2)c2ccccc2n1`, the max response is -25.4%.

Take `COc1ccccc1-n1c(SCC(=O)Nc2ccc(C)cc2)nc(O)cc1=O`: the max response is -8.11%. As to `COc1ccccc1CNc1ncncc1-c1ccoc1`, the Potency is 11.2 µM (active).

With `Cc1ccc(-c2ccc(/C=C3\C(=O)ON=C3c3ccccc3)o2)c([N+](=O)[O-])c1`, the Potency is 2.51 µM (active). In the case of `c1csc(C2Nc3cccc4cccc(c34)N2)c1`, the Potency was 8.91 µM (active). `CCCC(=O)NC(c1ccco1)c1cc(Cl)c2cccnc2c1O` (configuration not stated): the max response is -17.9%.

`COc1ccc(NC(=O)CSc2nc(O)cc(=O)n2-c2ccccc2OC)cc1`: the max response was -13.4%.
